Source: publication PMC11006913
Changes are numbered by the printed parent chain.

Tests used:
Assay in all cases: PBM; 200 nM protein, PBS
Details in all cases: dsDNA, one strand shown
[1] = target: HOXB4 (Homo sapiens, UniProt P17483 148-234)
[2] = target: T1, PAX4 (Homo sapiens, UniProt O43316 9-242, R200K)
T1 sequence: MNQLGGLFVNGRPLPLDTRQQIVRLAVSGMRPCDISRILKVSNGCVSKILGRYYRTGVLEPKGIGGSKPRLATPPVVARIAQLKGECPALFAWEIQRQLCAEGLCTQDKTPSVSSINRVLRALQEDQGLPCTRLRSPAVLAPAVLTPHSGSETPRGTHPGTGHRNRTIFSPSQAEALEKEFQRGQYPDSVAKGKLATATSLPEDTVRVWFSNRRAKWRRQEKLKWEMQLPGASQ

[3] = target: T2, PAX4 (Homo sapiens, UniProt O43316 9-242)
T2 sequence: T1 sequence with K192R

[4] = target: HOXB4 (Homo sapiens, UniProt P17483 148-234, V174I)
[5] = target: T3, PAX4 (Homo sapiens, UniProt O43316 9-242, R200Q)
T3 sequence: T1 sequence with K192Q

[6] = target: T4, PAX4 (Homo sapiens, UniProt O43316 9-242, F177V)
T4 sequence: T1 sequence with F169V, K192R

[7] = target: T5, PAX4 (Homo sapiens, UniProt O43316 9-242, F177Y)
T5 sequence: T1 sequence with F169Y, K192R

[8] = target: T6, PAX4 (Homo sapiens, UniProt O43316 9-242, R227W)
T6 sequence: T1 sequence with K192R, R219W

[9] = target: ALX4 (Homo sapiens, UniProt Q9H161 200-286)
[10] = target: ALX4 (Homo sapiens, UniProt Q9H161 200-286, Q225E)
[11] = target: HOXB6 (Homo sapiens, UniProt P17509 132-218, K202E)
[12] = target: HOXB6 (Homo sapiens, UniProt P17509 132-218)
[13] = target: HOXA4 (Homo sapiens, UniProt Q00056 201-287, R217L)
[14] = target: HOXC10 (Homo sapiens, UniProt Q9NYD6 254-340)
[15] = target: HOXC10 (Homo sapiens, UniProt Q9NYD6 254-340, K271E)
Chain of HOXC10 (Homo sapiens, UniProt Q9NYD6 254-340, K271E) (Q9NYD6 254-340 K271E): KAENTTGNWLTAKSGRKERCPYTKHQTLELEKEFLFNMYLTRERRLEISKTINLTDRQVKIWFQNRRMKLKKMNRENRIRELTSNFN

Chain of HOXB4 (Homo sapiens, UniProt P17483 148-234, V174I) (P17483 148-234 V174I): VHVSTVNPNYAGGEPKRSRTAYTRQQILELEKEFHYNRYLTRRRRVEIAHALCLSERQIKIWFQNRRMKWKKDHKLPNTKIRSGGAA
Chain of HOXB4 (Homo sapiens, UniProt P17483 148-234) (P17483 148-234): as the sequence (P17483 148-234 V174I) above, with I27V counted along it
Chain of ALX4 (Homo sapiens, UniProt Q9H161 200-286, Q225E) (Q9H161 200-286 Q225E): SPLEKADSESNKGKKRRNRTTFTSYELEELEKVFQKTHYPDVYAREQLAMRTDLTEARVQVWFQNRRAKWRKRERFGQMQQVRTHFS
Chain of ALX4 (Homo sapiens, UniProt Q9H161 200-286) (Q9H161 200-286): as the sequence (Q9H161 200-286 Q225E) above, with E26Q counted along it
Chain of HOXC10 (Homo sapiens, UniProt Q9NYD6 254-340) (Q9NYD6 254-340): as the sequence (Q9NYD6 254-340 K271E) above, with E18K counted along it
Chain of HOXB6 (Homo sapiens, UniProt P17509 132-218, K202E) (P17509 132-218 K202E): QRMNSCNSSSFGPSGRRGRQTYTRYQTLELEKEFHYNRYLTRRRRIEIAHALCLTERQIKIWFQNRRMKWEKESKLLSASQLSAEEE
Chain of HOXA4 (Q00056 201-287 R217L): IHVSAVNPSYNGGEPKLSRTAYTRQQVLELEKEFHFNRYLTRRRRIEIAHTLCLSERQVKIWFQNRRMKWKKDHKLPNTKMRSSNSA
Chain of HOXB6 (Homo sapiens, UniProt P17509 132-218) (P17509 132-218): as the sequence (P17509 132-218 K202E) above, with E71K counted along it

## AGACCAGC
[1]
  binding signal: 7.43 upbm affinity estimate (log intensity, higher = more binding, comparable within an allelic series)
[2]
  binding signal: 9.14 upbm affinity estimate (log intensity, higher = more binding, comparable within an allelic series)
[3]
  binding signal: 9.21 upbm affinity estimate (log intensity, higher = more binding, comparable within an allelic series)
[4]
  binding signal: 7.5 upbm affinity estimate (log intensity, higher = more binding, comparable within an allelic series)
[5]
  binding signal: 9.31 upbm affinity estimate (log intensity, higher = more binding, comparable within an allelic series)
[6]
  binding signal: 9.23 upbm affinity estimate (log intensity, higher = more binding, comparable within an allelic series)
[7]
  binding signal: 9.22 upbm affinity estimate (log intensity, higher = more binding, comparable within an allelic series)
[8]
  binding signal: 9.29 upbm affinity estimate (log intensity, higher = more binding, comparable within an allelic series)

## CCAGCTCG
[1]
  binding signal: 7.72 upbm affinity estimate (log intensity, higher = more binding, comparable within an allelic series)
[9]
  binding signal: 8.09 upbm affinity estimate (log intensity, higher = more binding, comparable within an allelic series)
[10]
  binding signal: 8.29 upbm affinity estimate (log intensity, higher = more binding, comparable within an allelic series)
[4]
  binding signal: 7.66 upbm affinity estimate (log intensity, higher = more binding, comparable within an allelic series)

## CACGCCGA
[1]
  binding signal: 7.66 upbm affinity estimate (log intensity, higher = more binding, comparable within an allelic series)
[4]
  binding signal: 7.67 upbm affinity estimate (log intensity, higher = more binding, comparable within an allelic series)

## CAGGCGCG
[1]
  binding signal: 7.35 upbm affinity estimate (log intensity, higher = more binding, comparable within an allelic series)
[11]
  binding signal: 9.01 upbm affinity estimate (log intensity, higher = more binding, comparable within an allelic series)
[4]
  binding signal: 7.45 upbm affinity estimate (log intensity, higher = more binding, comparable within an allelic series)
[12]
  binding signal: 8.9 upbm affinity estimate (log intensity, higher = more binding, comparable within an allelic series)

## CCTGTGGA
[1]
  binding signal: 7.33 upbm affinity estimate (log intensity, higher = more binding, comparable within an allelic series)
[9]
  binding signal: 8.17 upbm affinity estimate (log intensity, higher = more binding, comparable within an allelic series)
[10]
  binding signal: 8.04 upbm affinity estimate (log intensity, higher = more binding, comparable within an allelic series)
[4]
  binding signal: 7.56 upbm affinity estimate (log intensity, higher = more binding, comparable within an allelic series)

## AATGATTA
[1]
  binding signal: 13.1 upbm affinity estimate (log intensity, higher = more binding, comparable within an allelic series)
[13]
  binding signal: 12 upbm affinity estimate (log intensity, higher = more binding, comparable within an allelic series)
[4]
  binding signal: 13.8 upbm affinity estimate (log intensity, higher = more binding, comparable within an allelic series)

## CAGGGTCC
[1]
  binding signal: 7.33 upbm affinity estimate (log intensity, higher = more binding, comparable within an allelic series)
[14]
  binding signal: 10 upbm affinity estimate (log intensity, higher = more binding, comparable within an allelic series)
[4]
  binding signal: 7.37 upbm affinity estimate (log intensity, higher = more binding, comparable within an allelic series)
[15]
  binding signal: 10 upbm affinity estimate (log intensity, higher = more binding, comparable within an allelic series)

## GATCGTTA
[1]
  binding signal: 12.3 upbm affinity estimate (log intensity, higher = more binding, comparable within an allelic series)
[4]
  binding signal: 12.8 upbm affinity estimate (log intensity, higher = more binding, comparable within an allelic series)

## CATCAGCG
[1]
  binding signal: 10.1 upbm affinity estimate (log intensity, higher = more binding, comparable within an allelic series)
[4]
  binding signal: 10.3 upbm affinity estimate (log intensity, higher = more binding, comparable within an allelic series)

## GCTGGCGA
[1]
  binding signal: 7.41 upbm affinity estimate (log intensity, higher = more binding, comparable within an allelic series)
[4]
  binding signal: 7.45 upbm affinity estimate (log intensity, higher = more binding, comparable within an allelic series)

## ATCGTTCC
[1]
  binding signal: 9.81 upbm affinity estimate (log intensity, higher = more binding, comparable within an allelic series)
[4]
  binding signal: 9.76 upbm affinity estimate (log intensity, higher = more binding, comparable within an allelic series)

## CAATAAGA
[1]
  binding signal: 9.65 upbm affinity estimate (log intensity, higher = more binding, comparable within an allelic series)
[4]
  binding signal: 9.56 upbm affinity estimate (log intensity, higher = more binding, comparable within an allelic series)

## CCGGGTTC
[1]
  binding signal: 7.62 upbm affinity estimate (log intensity, higher = more binding, comparable within an allelic series)
[4]
  binding signal: 7.65 upbm affinity estimate (log intensity, higher = more binding, comparable within an allelic series)

## ATCTCTTA
[1]
  binding signal: 9.96 upbm affinity estimate (log intensity, higher = more binding, comparable within an allelic series)
[4]
  binding signal: 9.9 upbm affinity estimate (log intensity, higher = more binding, comparable within an allelic series)

## ACGCAATA
[1]
  binding signal: 9.72 upbm affinity estimate (log intensity, higher = more binding, comparable within an allelic series)
[4]
  binding signal: 9.78 upbm affinity estimate (log intensity, higher = more binding, comparable within an allelic series)

## CCTCACCG
[1]
  binding signal: 7.41 upbm affinity estimate (log intensity, higher = more binding, comparable within an allelic series)
[4]
  binding signal: 7.32 upbm affinity estimate (log intensity, higher = more binding, comparable within an allelic series)

## CCGTTATC
[1]
  binding signal: 9.78 upbm affinity estimate (log intensity, higher = more binding, comparable within an allelic series)
[4]
  binding signal: 9.74 upbm affinity estimate (log intensity, higher = more binding, comparable within an allelic series)

## CGCCGTGC
[1]
  binding signal: 7.83 upbm affinity estimate (log intensity, higher = more binding, comparable within an allelic series)
[4]
  binding signal: 7.83 upbm affinity estimate (log intensity, higher = more binding, comparable within an allelic series)

## ATGAGTTA
[1]
  binding signal: 10.4 upbm affinity estimate (log intensity, higher = more binding, comparable within an allelic series)
[4]
  binding signal: 10.6 upbm affinity estimate (log intensity, higher = more binding, comparable within an allelic series)

## ACTATATG
[1]
  binding signal: 9.48 upbm affinity estimate (log intensity, higher = more binding, comparable within an allelic series)
[4]
  binding signal: 9.35 upbm affinity estimate (log intensity, higher = more binding, comparable within an allelic series)

## CCCGTGCG
[1]
  binding signal: 7.96 upbm affinity estimate (log intensity, higher = more binding, comparable within an allelic series)
[4]
  binding signal: 7.88 upbm affinity estimate (log intensity, higher = more binding, comparable within an allelic series)

## GCGGCTGA
[1]
  binding signal: 7.8 upbm affinity estimate (log intensity, higher = more binding, comparable within an allelic series)
[4]
  binding signal: 7.53 upbm affinity estimate (log intensity, higher = more binding, comparable within an allelic series)

## AATGGTCA
[1]
  binding signal: 10.4 upbm affinity estimate (log intensity, higher = more binding, comparable within an allelic series)
[4]
  binding signal: 10.5 upbm affinity estimate (log intensity, higher = more binding, comparable within an allelic series)

## GCAATTTA
[1]
  binding signal: 11.5 upbm affinity estimate (log intensity, higher = more binding, comparable within an allelic series)
[4]
  binding signal: 11.7 upbm affinity estimate (log intensity, higher = more binding, comparable within an allelic series)

## CCTGCGTC
[1]
  binding signal: 7.55 upbm affinity estimate (log intensity, higher = more binding, comparable within an allelic series)
[4]
  binding signal: 7.44 upbm affinity estimate (log intensity, higher = more binding, comparable within an allelic series)

## AACCCCCC
[1]
  binding signal: 7.54 upbm affinity estimate (log intensity, higher = more binding, comparable within an allelic series)
[4]
  binding signal: 7.42 upbm affinity estimate (log intensity, higher = more binding, comparable within an allelic series)

## AGACCCGA
[1]
  binding signal: 7.82 upbm affinity estimate (log intensity, higher = more binding, comparable within an allelic series)
[4]
  binding signal: 7.69 upbm affinity estimate (log intensity, higher = more binding, comparable within an allelic series)

## CATTTGCG
[1]
  binding signal: 10.6 upbm affinity estimate (log intensity, higher = more binding, comparable within an allelic series)
[4]
  binding signal: 10.8 upbm affinity estimate (log intensity, higher = more binding, comparable within an allelic series)

## ACACGAGC
[1]
  binding signal: 7.84 upbm affinity estimate (log intensity, higher = more binding, comparable within an allelic series)
[4]
  binding signal: 7.68 upbm affinity estimate (log intensity, higher = more binding, comparable within an allelic series)

## CCTGGAAG
[1]
  binding signal: 7.71 upbm affinity estimate (log intensity, higher = more binding, comparable within an allelic series)
[4]
  binding signal: 7.54 upbm affinity estimate (log intensity, higher = more binding, comparable within an allelic series)

## CAACAGAG
[1]
  binding signal: 7.94 upbm affinity estimate (log intensity, higher = more binding, comparable within an allelic series)
[4]
  binding signal: 7.66 upbm affinity estimate (log intensity, higher = more binding, comparable within an allelic series)

## ACGTGGCG
[1]
  binding signal: 7.5 upbm affinity estimate (log intensity, higher = more binding, comparable within an allelic series)
[4]
  binding signal: 7.6 upbm affinity estimate (log intensity, higher = more binding, comparable within an allelic series)

## CCTGTCCC
[1]
  binding signal: 7.61 upbm affinity estimate (log intensity, higher = more binding, comparable within an allelic series)
[4]
  binding signal: 7.76 upbm affinity estimate (log intensity, higher = more binding, comparable within an allelic series)

## CACGTGCG
[1]
  binding signal: 7.64 upbm affinity estimate (log intensity, higher = more binding, comparable within an allelic series)
[4]
  binding signal: 7.71 upbm affinity estimate (log intensity, higher = more binding, comparable within an allelic series)

## AGCCGCGG
[1]
  binding signal: 7.58 upbm affinity estimate (log intensity, higher = more binding, comparable within an allelic series)
[4]
  binding signal: 7.46 upbm affinity estimate (log intensity, higher = more binding, comparable within an allelic series)

## GAATGAAC
[1]
  binding signal: 8.91 upbm affinity estimate (log intensity, higher = more binding, comparable within an allelic series)
[4]
  binding signal: 8.78 upbm affinity estimate (log intensity, higher = more binding, comparable within an allelic series)

## GAATAATC
[1]
  binding signal: 11.1 upbm affinity estimate (log intensity, higher = more binding, comparable within an allelic series)
[4]
  binding signal: 11.3 upbm affinity estimate (log intensity, higher = more binding, comparable within an allelic series)

## GTCCCAAC
[1]
  binding signal: 7.52 upbm affinity estimate (log intensity, higher = more binding, comparable within an allelic series)
[4]
  binding signal: 7.63 upbm affinity estimate (log intensity, higher = more binding, comparable within an allelic series)

## GAACATAA
[1]
  binding signal: 10.5 upbm affinity estimate (log intensity, higher = more binding, comparable within an allelic series)
[4]
  binding signal: 10.7 upbm affinity estimate (log intensity, higher = more binding, comparable within an allelic series)

## GTTATAGA
[1]
  binding signal: 9.85 upbm affinity estimate (log intensity, higher = more binding, comparable within an allelic series)
[4]
  binding signal: 9.7 upbm affinity estimate (log intensity, higher = more binding, comparable within an allelic series)

## CAGAAGGC
[1]
  binding signal: 7.78 upbm affinity estimate (log intensity, higher = more binding, comparable within an allelic series)
[4]
  binding signal: 7.7 upbm affinity estimate (log intensity, higher = more binding, comparable within an allelic series)

## ATAAGCGC
[1]
  binding signal: 9.9 upbm affinity estimate (log intensity, higher = more binding, comparable within an allelic series)
[4]
  binding signal: 10 upbm affinity estimate (log intensity, higher = more binding, comparable within an allelic series)

## TAGATTGA
[1]
  binding signal: 10.2 upbm affinity estimate (log intensity, higher = more binding, comparable within an allelic series)
[4]
  binding signal: 10.3 upbm affinity estimate (log intensity, higher = more binding, comparable within an allelic series)

## TGGCATAA
[1]
  binding signal: 10 upbm affinity estimate (log intensity, higher = more binding, comparable within an allelic series)
[4]
  binding signal: 9.76 upbm affinity estimate (log intensity, higher = more binding, comparable within an allelic series)
